Data: PubChem BioAssay (EPA / NIEHS)
Inconclusive results are not listed. Active and inactive are the calls of the source. How the source made its calls: active means hit-call score of the fitted dose curve at least 0.9, where 1 is the maximum; inconclusive means response in the unintended direction; inactive means score below 0.9.

Tests used:
[1] = ATG_XTT_Cytotoxicity: Cytotoxicity Assessment in the Attagene TRANS-FACTORIAL HepG2 Assay (AID 2283584)
In short: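 HepG2 cells transiently transfected with GAL4-UAS multiple reporter units, dosed 24 h; cytotoxicity read by XTT as loss of signal versus DMSO baseline.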

[2] = TOX21_p53_BLA_p2_viability: Viability Assessment in the Tox21 HCT-116 p53 Agonism Beta-lactamase Assay, Phase 2 (AID 2283591);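 further: compound exposure lasted 16 h at 37 °C; actives lower the ATP signal meaning cytotoxicity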
In short: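 HCT-116 p53-bla cells (4000/well) rested 5 h at 37C, then received compounds in DMSO (217-fold dilution) for 16 h at 37C, 5% CO2. After the CCF4 read, CellTiter-Glo was added; ATP luminescence was read after 30 min at room temperature.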

[3] = biological target: Cellular tumor antigen p53 (Homo sapiens) (UniProt P04637); test: TOX21_p53_BLA_p2_ratio: Tox21 HCT-116 p53 Agonism Beta-lactamase Assay, Ratio, Phase 2 (AID 2283592)
In short: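 HCT-116 cells with p53-responsive beta-lactamase reporter, 4000 cells/well, preincubated 5 h, then compound in DMSO (217-fold dilution) for 16 h at 37C. CCF4-AM substrate 2 h at room temperature; 460/530 nm emission ratio fitted upward versus DMSO.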

[4] = biological target: Cellular tumor antigen p53 (Homo sapiens) (UniProt P04637); test: TOX21_p53_BLA_p3_ratio: Tox21 HCT-116 p53 Agonism Beta-lactamase Assay, Ratio, Phase 3 (AID 2283596)
In short: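 HCT116 p53-bla cells (4000/well) given compound in DMSO (217-fold dilution) after 5 h, incubated 16 h at 37C. CCF4-AM substrate 2 h at room temperature; 460/530 nm emission ratio, gain fitted against DMSO.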

[5] = biological target: Cellular tumor antigen p53 (Homo sapiens) (UniProt P04637); test: TOX21_p53_BLA_p5_ratio: Tox21 HCT-116 p53 Agonism Beta-lactamase Assay, Ratio, Phase 5 (AID 2283599)
In short: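 HCT-116 cells carrying a p53-inducible beta-lactamase reporter were seeded at 4000 cells/well and dosed after 5 h with compound in DMSO (217-fold dilution). After 16 h at 37C, CCF4-AM substrate was added for 2 h, and the 460/530 nm emission ratio was scored as gain-of-signal versus DMSO.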

[6] = TOX21_p53_BLA_p5_viability: Viability Assessment in the Tox21 HCT-116 p53 Agonism Beta-lactamase Assay, Phase 5 (AID 2283600)
In short: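 HCT-116 p53 beta-lactamase reporter cells, 4000/well, were exposed to compound (pin transfer, 217-fold dilution) for 16 hours at 37C. Cellular ATP was read by CellTiter-Glo luminescence after 30 min at room temperature.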

[7] = TOX21_p53_BLA_p4_viability: Viability Assessment in the Tox21 HCT-116 p53 Agonism Beta-lactamase Assay, Phase 4 (AID 2283597);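 further: hits lower the luminescence signal meaning cytotoxicity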
In short: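 HCT-116 p53-bla cells, 4000/well, dosed after 5 h attachment and incubated 16 h at 37 °C, 5% CO2. Viability from CellTiter-Glo ATP luminescence after 30 min at room temperature, taken after the beta-lactamase read; loss of signal indicates cytotoxicity.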

[8] = TOX21_p53_BLA_p3_viability: Viability Assessment in the Tox21 HCT-116 p53 Agonism Beta-lactamase Assay, Phase 3 (AID 2283593);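 further: cells exposed to compound for 16 h before reading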
In short: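 HCT-116 cells (4000/well) rested 5 h at 37C, then got DMSO compounds by pin tool (217-fold dilution) for 16 h at 37C, 5% CO2. After the bla read, CellTiter-Glo was added and luminescence read at 30 min, room temperature.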

Measured: AC50

Cellular tumor antigen p53 (Homo sapiens), sequence (P04637 whole entry, looked up): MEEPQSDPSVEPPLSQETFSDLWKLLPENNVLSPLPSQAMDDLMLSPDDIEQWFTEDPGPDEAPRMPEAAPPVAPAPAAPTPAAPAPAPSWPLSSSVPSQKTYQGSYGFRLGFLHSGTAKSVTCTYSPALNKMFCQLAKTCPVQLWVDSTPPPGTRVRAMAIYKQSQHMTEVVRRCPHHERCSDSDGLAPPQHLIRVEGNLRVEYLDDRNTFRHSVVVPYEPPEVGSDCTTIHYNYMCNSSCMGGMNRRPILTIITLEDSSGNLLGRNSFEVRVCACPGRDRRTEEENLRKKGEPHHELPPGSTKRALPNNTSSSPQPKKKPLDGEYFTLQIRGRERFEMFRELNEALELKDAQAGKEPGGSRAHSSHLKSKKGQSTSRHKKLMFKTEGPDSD

CCOC(=O)NNc1nncc2ccccc12
inactive: [1] | [2] | [3] | [4] | [5] | [6]

CC(C)CCCC(C)CC=O (configuration not stated)
inactive: [1] | [2] | [3] | [7] | [5] | [6]

O=C(C(Cl)Cl)N1CCOC12CCCCC2
inactive: [1] | [2] | [4] | [7]

CC(CC=O)c1ccccc1 (configuration not stated)
inactive: [1] | [2] | [8] | [4] | [7] | [6]

CCCCC(CC)COC(=O)c1ccccc1O (configuration not stated)
inactive: [1] | [2] | [8] | [7] | [6]

C(=CC=Nc1ccccc1)C=CNc1ccccc1
inactive: [1] | [3] | [8] | [4] | [7] | [5] | [6]

CCc1ccc2c(c1)C(=O)c1ccccc1C2=O
inactive: [1] | [2] | [8] | [6]

Cc1ccc([N+](=O)[O-])cc1S(=O)(=O)O
inactive: [1] | [2] | [3] | [4] | [6]

CC(C)c1ccc(C=O)cc1
inactive: [1] | [3] | [8]

O=c1c2ccccc2nnn1CCl
inactive: [1] | [2] | [8] | [4] | [7] | [5] | [6]

CCCCCCCCC(=O)OCC
inactive: [1] | [2] | [4] | [7] | [5] | [6]

COCCOCCOCCOCCOC
inactive: [1] | [2] | [7] | [6]

CN(C)CCCN(C)C
inactive: [1] | [2] | [3] | [4] | [6]

CC(=O)[C@H]1[C@H](C#N)C[C@H]2[C@@H]3CC=C4C[C@@H](O)CC[C@]4(C)[C@H]3CC[C@@]21C
inactive: [1] | [2] | [7] | [6]

CC1=CC[C@H](C(C)C)C=C1
inactive: [1] | [2] | [8] | [7] | [6]

CC(=O)c1ccc2c(c1)CCCC2
inactive: [1] | [2] | [8] | [4]

N[C@H]1C(O)O[C@H](CO)[C@H](O)[C@@H]1O (some centres not stated)
inactive: [1] | [2] | [8] | [4] | [7] | [6]

CCCCCC/C=C\CCCCCCCC(=O)O
inactive: [1] | [2] | [4] | [6]
active: [8] 76.5 µM

O=C(O)c1cc2ccccc2nc1C(=O)O
inactive: [1] | [2] | [3] | [7] | [5]

Cc1cccc(N)n1
inactive: [1] | [2] | [3] | [7] | [5] | [6]

N#CCc1ccc(Cl)cc1Cl
inactive: [1] | [2] | [7] | [5]

O=C1C=CC(=O)O1
inactive: [1] | [2] | [3] | [5] | [6]

CCOCC(=O)O
inactive: [1] | [2] | [4] | [7] | [5] | [6]

CCC(Cc1ccccc1)(C(=O)c1ccc(N2CCOCC2)cc1)N(C)C (configuration not stated)
inactive: [1] | [2] | [3] | [4] | [7] | [6]

CCCCCCCCO[C@@H]1O[C@H](CO)[C@@H](O)[C@H](O)[C@H]1O
inactive: [1] | [3] | [8] | [4]

CC(C)(C)c1ccc(OC(=O)c2ccccc2O)cc1
inactive: [1] | [2] | [3] | [7]

CCCCCc1ccc(Cl)cc1
inactive: [1] | [2] | [4] | [5]

CCO[Si](C)(OCC)OCC
inactive: [1] | [2] | [3] | [4] | [5] | [6]

CCO[Si](CCCN=C=O)(OCC)OCC
inactive: [1] | [3] | [4]

CC1(C)S[C@@H]2[C@H](NC(=O)COc3ccccc3)C(=O)N2[C@H]1C(=O)O
inactive: [1] | [3] | [4] | [7] | [5]

C=C[Si](OC(C)=O)(OC(C)=O)OC(C)=O
inactive: [1] | [3] | [8] | [4] | [6]

CC(=O)C=CC1C(C)=CCC(C)C1(C)C (configuration not stated)
inactive: [1] | [3] | [8] | [5] | [6]

CCC(=O)Oc1ccc(/C(CC)=C(\CC)c2ccc(OC(=O)CC)cc2)cc1
inactive: [1] | [6]
active: [3] 6.81 µM | [4] 16.4 µM | [5] 5.08 µM

c1ccc(CNCc2ccccc2)cc1
inactive: [1] | [3] | [4] | [7]

NNC(=O)c1cccc(C(=O)NN)c1
inactive: [1] | [3] | [4] | [7] | [5]

CC1=NN(c2cc(S(=O)(=O)O)ccc2Cl)C(=O)C1N=Nc1ccccc1 (configuration not stated)
inactive: [1] | [3] | [4] | [7] | [5]

ON(Cc1ccccc1)Cc1ccccc1
inactive: [1] | [3] | [8] | [4] | [6]

O=CN1CCCCC1
inactive: [1] | [3] | [8] | [4] | [5] | [6]

COc1c2ccoc2cc2oc(=O)ccc12
inactive: [1] | [3] | [8] | [4] | [7] | [6]

CC(C)CCCCCOC(=O)CCS
inactive: [1] | [3] | [4] | [5]

Cc1cnc(NC(=O)C2=C(O)c3ccccc3S(=O)(=O)N2C)s1
inactive: [1] | [3] | [4] | [5]

O=C1CCCCCCCCCCC(=O)OCCO1
inactive: [1] | [3] | [4] | [5] | [6]

CCN(CCO)c1cccc(C)c1
inactive: [1] | [3] | [4]
